Drawing on PubChem BioAssay (NCI), this text covers growth for 40 compounds.

Molecules are shown by their SMILES. This is part of a sample that, as a whole, favours compounds with a hit. Of some 83,000 tested, about 20% had one in any assay.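 Method: cells in 96-well plates; compound added at one concentration; 48 h incubation; percent growth measured; values under 10 scored active.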 Active and inactive are the calls of the source.

For this assay, the system named is A549/ATCC NSCLC. The experiment in a line: NCI-60 one-dose screen, 48 h (100 = growth as untreated, 0 = no growth, -100 = all killed). Conditions: 10 µM unless noted. Here is the method: Growth inhibition of the A549/ATCC human Non-Small Cell Lung tumor cell line is measured as a screen for anti-cancer activity. Cells are grown in 96 well plates and exposed to the test compound for 48 hours. Compounds are tested at a single concentration, which is 10^-5 M for most compounds. The reported endpoint is percent growth (GI% or GIPRCNT), where numbers from 0 - 100% represent growth inhibition, and numbers from -100% - 0 represent cell death. For example, a value of 40 represents 60% growth inhibition. A value of 0 means no net growth occurred over the course of the experiment. A value of -40 indicates 40% of cells at the beginning of the experiment died by the end of the experiment. A value of -100 means all cells are dead at the end of the experiment.
NCI-60 Human Tumor Cell Lines Screen was performed using the standard one-dose NCI protocol, which is described in more detail at https://dtp.cancer.gov/discovery_development/nci-60/default.htm.
Compounds with GIPRCNT values below 10 were considered active. Activity score was based on GIPRCNT using the following formula: […]
Score is 0 for GIPRCNT values of 100 or above, 50 for GIPRCNT values of 0, and 100 for GIPRCNT values of -100.
In the case of `COC(=O)CCCNc1c(-c2c(O)c(O)cc3c(O)c(-c4c(C)cc5c(-c6nc7ccccn7c6NCCCC(=O)OC)c(O)c(O)cc5c4O)c(C)cc23)nc2ccccn12`, the growth was 23.4% (inactive).

Regarding `Cc1cc(Nc2ncc(Cl)c(Nc3ccccc3S(=O)(=O)C(C)C)n2)c(OC(C)C)cc1C1CCNCC1`, the growth was -99.8% (active).

As for `CCN(CC)CCOc1ccc(/C(=C(\C)c2ccc(Cl)cc2)c2ccc(Cl)cc2)cc1`, the growth was 45.2% (inactive).

Turning to `CNC(=O)c1nn(C)c2c1C(C)(C)Cc1cnc(Nc3ccc(N4CCN(C)CC4)cc3)nc1-2`, the growth was -0.797% (active).

Turning to `C[C@@H](NC(=O)c1ncnc(N)c1Cl)c1ncc(C(=O)Nc2cc(C(F)(F)F)c(Cl)cn2)s1`, the growth is 53.2% (inactive).

Take `COc1cnc2c(c1)C(=O)c1c-2n(CCCn2ccnc2)c(=O)c2cc(Cl)ccc12`: the growth was 17.4% (inactive).

For the compound `O=C(Cc1ccc(/C=C/C(=O)c2ncc[nH]2)cc1)Nc1ccc(Br)cc1`, the growth was 39.4% (inactive).

For the compound `CC(=Nc1ccccc1)C1=C(O)C(Cc2ccc(O)cc2)NC1=O` (stereo not given), the growth was -27.7% (active).

As to `COc1ccc2c(c1)cn1c3ccc(O)cc3nc(N)c21`, the growth is 38% (inactive).

`COCc1c(-c2ccc(NC(=O)Nc3cc(C(F)(F)F)ccc3F)c(F)c2)c2c(N)ncnn2c1CN1CCOCC1`: the growth is -18.8% (active).

Regarding `O=C(Cc1ccc(-c2ccc(OCCN3CCOCC3)cc2)cn1)NCc1ccccc1`, the growth is 4.91% (active).

Consider `O=C1NC(=O)[C@@H](c2cn3c4c(cccc24)CCC3)[C@@H]1c1c[nH]c2ccccc12`, for which the growth was 6.25% (active).

On to `Nc1c(C(=O)c2ccccc2)sc2nc(-c3cccs3)cc(-c3cccs3)c12`, for which the growth was 36.2% (inactive).

In the case of `Cn1cc(-c2ccc(F)c(C(F)(F)F)c2)nc1C1CCN(c2ncnc3[nH]ncc23)CC1`, the growth was 50.4% (inactive).

As to `Cc1cc(Nc2nc(N[C@@H](C)c3ncc(F)cn3)ncc2Cl)n[nH]1`, the growth was 66.2% (inactive).

As for `COC[C@@H](C)n1c(C2CCOCC2)nc2c1C1C=C(OC)C(c3c(C)noc3C)=CC1N=C2` (stereo not given in full), the growth was 42.6% (inactive).

As for `CCN1CCN(Cc2ccc(-c3cc4c(N[C@H](C)c5ccccc5)ncnc4[nH]3)cc2)CC1`, the growth was 17.5% (inactive).

Take `COc1cc2c(cc1OCCCCN1CCN(CC(=O)Nc3ccc(Cl)cc3C(=O)c3ccccc3Cl)CC1)N=CC1CCCN1C2=O` (stereo not given): the growth is -69.5% (active).

As for `C=CC(=O)N1CCC(Oc2cc3c(Nc4ccc(Cl)c(Cl)c4F)ncnc3cc2OC)CC1`, the growth is 15.7% (inactive).

Take `NC[C@@](O)(c1ccc(Cl)cc1)c1ccc(-c2cn[nH]c2)cc1`: the growth is 18.3% (inactive).

For `CN(C)C1CCN(C(=O)c2ccc(NC(=O)Nc3ccc(-c4nc(N5CCOCC5)nc(N5CCOCC5)n4)cc3)cc2)CC1`, the growth is -25.2% [2.5 µM] (active).

For `CN1CCN(CCCOc2cccc3nc(Nc4ccc(Cl)c(C(F)(F)F)c4)ccc23)CC1`, the growth was 6.87% (active).

Take `C[C@H]1Oc2cc(cnc2N)-c2c(nn(C)c2C#N)CN(C)C(=O)c2ccc(F)cc21`: the growth is 66.1% (inactive).

With `CC1CCC(n2cnc3c(Cl)ncnc32)O1` (stereo not given), the growth is 106% (inactive).

On to `N[C@@H]1CCCN(c2c(/C=C3\SC(=O)NC3=O)cccc2-c2ccccc2)C1`, for which the growth is 52.6% (inactive).

With `NC1(C(=O)N[C@@H](CCO)c2ccc(Cl)cc2)CCN(c2ncnc3[nH]ccc23)CC1`, the growth is 56.6% (inactive).

`Nc1ncnc2c1c(-c1cccc(OCc3ccccc3)c1)cn2C1CC(CN2CCC2)C1` (stereo not given): the growth is 4.8% (active).

On to `COc1ccc(-c2cc3c(oc2=O)-c2ccccc2OC3OC(C)=O)cc1` (stereo not given), for which the growth is 93.3% (inactive).

With `Cc1csc(-c2nnc(Nc3ccc(Oc4ncccc4-c4ccnc(N)n4)cc3)c3ccccc23)c1`, the growth is 26.6% (inactive).

For `C[C@@H](Oc1cc(C(=O)Nc2ccc(C(=O)N3CCN(C)CC3)cc2)nnc1N)c1c(Cl)ccc(F)c1Cl`, the growth was 55.8% (inactive).

Take `Cc1cn(-c2cc(NC(=O)c3ccc(C)c(Nc4nccc(-c5cnccn5)n4)c3)cc(C(F)(F)F)c2)cn1`: the growth was 62.5% (inactive).

For `O=C(NC1CCNCC1)c1[nH]ncc1NC(=O)c1c(Cl)cccc1Cl`, the growth was 8.09% (active).

With `CN1[C@@H]2CC[C@H]1/C(=C\c1ccccc1)C1=C2[C@@H](c2ccccc2)C(C#N)=C(N)O1`, the growth is 48.3% (inactive).

For the compound `O=C(O)C1(Cc2cccc(Nc3nccs3)n2)CCC(Oc2cccc(Cl)c2F)CC1` (stereo not given), the growth was 41.9% (inactive).

Take `Cc1cccc(Cl)c1NC(=O)c1cnc(Nc2cc(N3CCOCC3)cc(N3CCOCC3)c2)s1`: the growth is 10.7% (inactive).

Regarding `CCc1ccc(/C=C/c2ccc(O)c3ncccc23)[n+](C)c1`, the growth was 18.3% (inactive).

For the compound `NC1=Nc2cc(OCCCN3Cc4ccccc4C3)c(OCC3CC3)cc2C12CCCC2`, the growth is 64.4% (inactive).

`O=C(Nc1nc2cccc(-c3ccc(CN4CCS(=O)(=O)CC4)cc3)n2n1)C1CC1`: the growth was 60.1% (inactive).

Consider `C#Cc1cccc(Nc2ncnc3cc(OC)c(OCCCCCCC(=O)NO)cc23)c1`, for which the growth is -32.8% (active).

Take `COc1cc2ncnc(Nc3ccc(F)c(Cl)c3)c2cc1NC(=O)/C=C/CN1CCCCC1`: the growth is -76.9% (active).
